Results published in PubChem BioAssay AID504599 (National Center for Advancing Translational Sciences (NCATS), 2011).
Several values for one entry are separate records, joined by “and”; a condition that tells them apart may be missing. Equal values may be shown once. Activity calls are given as the source filed them. Calls come from the whole dose curve; as a rule, active = well fitted inhibition curve with a large enough effect; inconclusive = small, poorly fitted or top-dose-only effect; inactive = flat fitted curve, though single readings scatter.

Assay: Quantitative high throughput screen for delayed death inhibitors of the malarial parasite plastid, 96 hour incubation.
Conditions: P. falciparum luciferase growth
Source text: NIH Molecular Libraries Probe Production Network [MLPCN] NIH Chemical Genomics Center [NCGC] MLPCN Grant: R21 NS059500 Assay Provider: David Fidock and Eric Ekland, Columbia University The goal of this screen is to discover new antimalarial compounds that act by inhibiting the development of the apicoplast in the malarial parasite Plasmodium falciparum. The biochemical processes that make this organelle essential for erythrocytic stage parasites are not well understood. However, antibiotics, such as azithromycin and tetracycline, which target the apicoplast translational machinery, have a potent antimalarial effect. […] We have developed a cell-based assay that measures parasite growth based on the expression of an integrated copy of a firefly luciferase reporter. To detect small molecules that cause this 'delayed death' phenotype, erythrocytes infected with the luciferase-expressing parasites were incubated with compounds for either one or two generations, corresponding to 48 and 96 hours, respectively. Compounds that inhibit parasite growth in the second generation, but not the first, should be enriched in antimalarials that target the apicoplast. Growth inhibition is detected by a decrease in luciferase activity
Four microliters of culture medium (RPMI 1640 with 0.5% w/v Albumax (GIBCO), 24 mM sodium bicarbonate and 10 ug/mL gentamycin) were dispensed by a Multi-drop Combi into white solid 1536-well plates (Grenier) and 23 nL compound was added by a pin tool. Four microliters of infected erythrocytes (2% hematocrit, 0.1% parasitemia final concentration) in culture medium were dispensed and the plates incubated for 96 hours at 37 C in 5% CO2. Two microliters of luciferase detection reagent was added and luminescence was detected by a ViewLux (PerkinElmer) reader

| Compound | Potency |
| --- | --- |
| C[C@@H]1CN([C@@H](C)CO)C(=O)c2cc(Nc3nc4ccccc4o3)ccc2O[C@@H](C)CCCCO[C@H]1CN(C)S(=O)(=O)c1ccc(F)cc1 | 1130 nM (active) |
| C[C@@H]1CN([C@@H](C)CO)C(=O)c2cc(N)ccc2O[C@@H](C)CCCCO[C@H]1CN(C)S(=O)(=O)c1ccc(F)cc1 | 63.4 nM (active) |
| C[C@@H]1CN([C@@H](C)CO)C(=O)c2cc(NC(=O)Nc3ccccc3)ccc2O[C@@H](C)CCCCO[C@H]1CN(C)S(=O)(=O)c1ccc(C(F)(F)F)cc1 | 798 nM (active) |
| COCCOCOC[C@H](C)N1C[C@@H](C)[C@H](CN(C)S(=O)(=O)c2ccc(F)cc2)OCCCC[C@H](C)Oc2ccc(NC(=O)Nc3ccccc3)cc2C1=O | 11.3 nM (active) |
| C[C@@H]1CN([C@@H](C)CO)C(=O)c2cc(NC(=O)Nc3ccccc3)ccc2O[C@@H](C)CCCCO[C@H]1CN(C)S(=O)(=O)c1ccccc1F | 449 nM (active) |
| Cc1noc(C)c1NC(=O)Nc1ccc2c(c1)C(=O)N(C(C)C)C[C@@H](C)[C@H](CN(C)S(=O)(=O)c1ccc(F)cc1)OCCCC[C@H](C)O2 | 44.9 nM (active) and 1.42 µM (active) |
| C[C@@H]1CN([C@@H](C)CO)C(=O)c2cc(NC(=O)Nc3ccccc3)ccc2O[C@@H](C)C/C=C\CO[C@H]1CN(C)S(=O)(=O)c1ccc(F)cc1 | 252 nM (active) |
| C[C@@H]1CN([C@H](C)CO[Si](C)(C)C(C)(C)C)C(=O)c2cc(NC(=O)Nc3ccccc3)ccc2O[C@@H](C)CCCCO[C@H]1CN(C)S(=O)(=O)c1ccc(F)cc1 | 159 nM (active) |
| C=CCOC(=O)N(C)C[C@H]1OCCCC[C@H](C)Oc2ccc(NC(=O)Nc3ccccc3)cc2C(=O)N([C@@H](C)CO[Si](C)(C)C(C)(C)C)C[C@H]1C | 126 nM (active) |
| C[C@@H]1CN(C)C(=O)c2cc(NC(=O)Nc3ccccc3)ccc2O[C@@H](C)CCCCO[C@@H]1CN(C)S(=O)(=O)c1ccc(F)cc1 | 1000 nM (active) |
| C[C@@H]1CN([C@@H](C)CO)C(=O)c2cc(NC(=O)Nc3ccccc3)ccc2O[C@@H](C)CCCCO[C@H]1CN(C)S(=O)(=O)c1cccc(F)c1 | 7.1 nM (active) |
| CC(C)N1C[C@@H](C)[C@H](CN(C)S(=O)(=O)c2ccc(F)cc2)OCCCC[C@H](C)Oc2ccc(NC(=O)Nc3ccccc3)cc2C1=O | 17.9 nM (active) |
| C[C@@H]1CN([C@@H](C)CN=[N+]=[N-])C(=O)c2cc(NC(=O)Nc3ccccc3)ccc2O[C@@H](C)CCCCO[C@H]1CN(C)S(=O)(=O)c1ccc(F)cc1 | 3.6 nM (active) |
| Cc1noc(C)c1NC(=O)Nc1ccc2c(c1)C(=O)N([C@@H](C)CO)C[C@@H](C)[C@H](CN(C)S(=O)(=O)c1ccc(F)cc1)OCCCC[C@H](C)O2 | 79.8 nM (active) |
| C[C@@H]1CN(CCO[Si](C)(C)C(C)(C)C)C(=O)c2cc(NC(=O)Nc3ccccc3)ccc2O[C@@H](C)CCCCO[C@H]1CN(C)S(=O)(=O)c1ccc(F)cc1 | 40 nM (active) |
| C[C@@H]1CN(CCO)C(=O)c2cc(NC(=O)Nc3ccccc3)ccc2O[C@@H](C)CCCCO[C@H]1CN(C)S(=O)(=O)c1ccc(F)cc1 | 179 nM (active) |
| C[C@@H]1CCCCO[C@H](CN(C)C(=O)Nc2ccc(F)cc2)[C@H](C)CN([C@@H](C)CO)C(=O)c2cc(NS(=O)(=O)c3ccccc3)ccc2O1 | 113 nM (active) |

| Compound | Potency |
| --- | --- |
| C[C@@H]1CN([C@@H](C)COC(=O)c2ccccc2)C(=O)c2cc(NC(=O)Nc3ccccc3)ccc2O[C@@H](C)CCCCO[C@H]1CN(C)S(=O)(=O)c1ccc(F)cc1 | 44.9 nM (active) |
| C[C@@H]1CN([C@@H](C)COC(C)(C)C)C(=O)c2cc(NC(=O)Nc3ccccc3)ccc2O[C@@H](C)CCCCO[C@H]1CN(C)S(=O)(=O)c1ccc(F)cc1 | 0.8 nM (active) |
| C[C@@H]1CN([C@@H](C)CO)C(=O)c2cc(NC(=O)Nc3ccccc3)ccc2O[C@@H](C)CCCCO[C@H]1CN(C)S(=O)(=O)c1cccnc1 | 2830 nM (active) |
| C[C@@H]1CN([C@@H](C)CO)C(=O)c2cc(NC(=O)Nc3ccccc3)ccc2O[C@@H](C)CCCCO[C@H]1CN(C)C(=O)OC(C)(C)C | 711 nM (active) |
| C=CCOC(=O)N(C)C[C@@H]1OCCCC[C@H](C)Oc2ccc(NC(=O)Nc3ccccc3)cc2C(=O)N([C@H](C)COC(=O)c2ccccc2)C[C@H]1C | 504 nM (active) |
| C=CCOC(=O)N(C)C[C@@H]1OCCCC[C@H](C)Oc2ccc(NC(=O)Nc3ccccc3)cc2C(=O)N([C@@H](C)CO)C[C@H]1C | 252 nM (active) |
| C[C@@H]1CN([C@@H](C)CO[Si](C)(C)C(C)(C)C)C(=O)c2cc(NC(=O)Nc3ccccc3)ccc2O[C@@H](C)CCCCO[C@H]1CN(C)S(=O)(=O)c1ccc(F)cc1 | 0.6 nM (active) |
| C[C@@H]1CN([C@@H](C)COC(=O)c2ccccc2)C(=O)c2cc(NC(=O)Nc3ccccc3)ccc2O[C@@H](C)CCCCO[C@H]1CN(C)C(=O)OC(C)(C)C | 356 nM (active) |
| COCOC[C@H](C)N1C[C@@H](C)[C@H](CN(C)S(=O)(=O)c2ccc(F)cc2)OCCCC[C@H](C)Oc2ccc(NC(=O)Nc3ccccc3)cc2C1=O | 8 nM (active) |
| COc1ccc(COC[C@H](C)N2C[C@@H](C)[C@H](CN(C)Cc3ccc(OC)cc3)OCCCC[C@H](C)Oc3ccc(NC(=O)Nc4ccccc4)cc3C2=O)cc1 | 449 nM (active) |
| COc1ccc(COCCN2C[C@@H](C)[C@H](CN(C)S(=O)(=O)c3ccc(F)cc3)OCCCC[C@H](C)Oc3ccc(NC(=O)Nc4ccccc4)cc3C2=O)cc1 | 71.1 nM (active) |
| C[C@@H]1CN([C@@H](C)CO)C(=O)c2cc(NC(=O)Nc3ccccc3)ccc2O[C@@H](C)CCCCO[C@H]1CN(C)Cc1ccc(C(F)(F)F)cc1 | 711 nM (active) |
| C[C@@H]1CN([C@@H](C)CO)C(=O)c2cc(NC(=O)Nc3ccccc3)ccc2O[C@@H](C)C/C=C/CO[C@H]1CN(C)S(=O)(=O)c1ccc(F)cc1 | 79.8 nM (active) |
| CC(C)NC(=O)Nc1ccc2c(c1)C(=O)N([C@@H](C)CO)C[C@@H](C)[C@H](CN(C)S(=O)(=O)c1ccc(F)cc1)OCCCC[C@H](C)O2 | 449 nM (active) |
| C[C@@H]1CN([C@@H](C)COC(=O)C(C)(C)C)C(=O)c2cc(NC(=O)Nc3ccccc3)ccc2O[C@@H](C)CCCCO[C@H]1CN(C)S(=O)(=O)c1ccc(F)cc1 | 5.7 nM (active) |
| C[C@@H]1CCCCO[C@@H](CN(C)Cc2ccc(F)cc2)[C@H](C)CN([C@@H](C)CO)C(=O)c2cc(NC(=O)Nc3ccccc3)ccc2O1 | 2830 nM (active) |
